The list is not random: actives were taken first. Their share in the collection is about 15%.
ALOX12 inh: inhibitors of human 12S-lipoxygenase ALOX12. Potency, µM (highest dose often 108 µM), without a hit: at the highest dose activity change, negative = inhibition, most hits filed as inhibitors. 580,000 compounds, 1.1% hits. purified 12hLO, xylenol orange hydroperoxide absorbance. P18054
Target sequence (P18054 whole entry, looked up): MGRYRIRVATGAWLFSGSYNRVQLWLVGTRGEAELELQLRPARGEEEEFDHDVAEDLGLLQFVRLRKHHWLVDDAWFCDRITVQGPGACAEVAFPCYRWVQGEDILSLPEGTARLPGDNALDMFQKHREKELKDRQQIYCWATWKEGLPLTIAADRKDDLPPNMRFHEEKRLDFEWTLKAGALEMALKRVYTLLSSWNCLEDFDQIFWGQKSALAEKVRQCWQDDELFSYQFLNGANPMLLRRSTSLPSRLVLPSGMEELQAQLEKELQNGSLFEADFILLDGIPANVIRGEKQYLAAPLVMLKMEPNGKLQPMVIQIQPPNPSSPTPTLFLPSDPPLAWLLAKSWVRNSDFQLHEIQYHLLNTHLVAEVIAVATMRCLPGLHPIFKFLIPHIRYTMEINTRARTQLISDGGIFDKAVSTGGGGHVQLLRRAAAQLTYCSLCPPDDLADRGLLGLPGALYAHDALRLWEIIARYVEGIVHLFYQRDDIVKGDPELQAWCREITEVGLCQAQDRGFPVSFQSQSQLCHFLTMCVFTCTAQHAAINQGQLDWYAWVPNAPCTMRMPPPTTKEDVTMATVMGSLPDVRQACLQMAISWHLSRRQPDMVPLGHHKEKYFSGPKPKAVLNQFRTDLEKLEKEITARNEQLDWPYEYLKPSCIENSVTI
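Purified human 12hLO (150 nM final) in 25 mM Hepes, 0.01% Triton X-100, pH 7.0 was preincubated 15 min at room temperature with compound. Then 40 uM arachidonic acid was added, 30 min. Hydroperoxide was read by Fe-XO absorbance ratio 573/405 nm.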
ELG1 repair inh: inhibitors of ELG1-dependent DNA repair in HEK293T cells; HEK293T ELG1-luciferase reporter, luminescence, 16 h; DNA damage induced by 5-fluorouridine; Potency, µM (titrated, usually from 46.1 µM), inactives show at the highest dose activity change, negative = inhibition, actives largely listed as inhibitors; 330,000 compounds, 2.3% hits; AID 504467; note: nearly all actives have a fitted effect of over 55% in size
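In this reporter screen, reduction of luminescence relative to DMSO vehicle indicated activity. Compounds and 5-fluorouridine were added together to 2,000 cells per well, incubated for 16 hr at 37 °C, then developed with ONE-Glo.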
RORgamma inh: ROR gamma (mouse) transcription inhibition. Potency, µM (titrated, usually from 53.6 µM), for inactives: top-dose activity change, negative = inhibition, hits mostly inhibitors. AID 2551. P51450. Drosophila S2 Gal4-RORgamma UAS-luciferase reporter, 20 h. 310,000 compounds, 5.4% hits; note: nearly all actives have a fitted effect of over 60% in size
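Drosophila Schneider cells stably carrying a metallothionein-driven Gal4 DBD–ROR gamma fusion and a UAS-Photinus luciferase reporter were exposed to compound for 1 hr, then induced with copper sulfate (700 uM final) for 20 hr at ambient temperature before luminescence reading.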
TDP1 cell CPT: DT40-hTDP1 cell growth loss with CPT; chicken DT40 Tdp1-/-;hTDP1 cells + 20 nM CPT, ATP luminescence, 48 h; Potency, µM (doses to about 46.2 µM), for the others: at the highest dose activity change, negative = growth inhibition, usual class: inhibitors; 420,000 compounds, 12% hits; note: nearly all actives have a fitted effect of over 55% in size
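Chicken DT40 Tdp1-/- cells complemented with human TDP1, 400 cells/well, exposed to compounds plus 20 nM camptothecin for at least 48 h at 37 C; viability read as ATP content by CellTiter-Glo luminescence.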
Gal4-VP16 FLuc: inhibits Gal4-VP16 luciferase reporter, ROR gamma counter-screen; Drosophila S2 Gal4-VP16 UAS-luciferase, luminescence, 20 h; Potency, µM (top dose mostly 53.6 µM), without a hit: at the top dose activity, negative = inhibition, usual class: inhibitors; 310,000 compounds, 3.5% hits; AID 2546;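 note: Gal4-VP16 expression switched on by copper sulfate through the metallothionein promoter; nearly all actives have a fitted effect of over 50% in size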
DT40 TDP1 no CPT: qHTS for Inhibitors of human tyrosyl-DNA phosphodiesterase 1 (TDP1): qHTS in cells in absence of CPT. DT40 Tdp1-/- hTDP1 cells, no CPT, ATP luminescence, 48 h. Potency, µM (highest dose often 46.2 µM), inactives show top-dose activity change, negative = growth inhibition, hits mostly inhibitors. 420,000 compounds, 15% hits. AID 686978, 2013; note: nearly all actives have a fitted effect of over 55% in size
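No-CPT arm: Tdp1-/-;hTDP1 DT40 cells (400/well) plus compounds, incubated ≥48 hr at 37 °C. Readout CellTiter-Glo luminescence.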
An asterisk follows results filed as active; i = inactive; ? = inconclusive; . = no result given; [ ] = dose if it differs, or a comment. Calls come from the whole dose curve; as a rule, active = well fitted curve in the direction sought with a large enough effect; inconclusive = small, poorly fitted or top-dose-only effect, or another doubt; inactive = no such curve, though single readings can be large; an effect the other way counts as inactive or inconclusive. % is set by controls: 0 for no effect and ±100 for the full control effect; potency is the fitted concentration of half-maximal effect.

SMILES | ALOX12 inh | ELG1 repair inh | RORgamma inh | TDP1 cell CPT | Gal4-VP16 FLuc | DT40 TDP1 no CPT
CC1CCCN(C(C(=O)Nc2ccc3c(c2)OCO3)c2ccccc2)C1 (centres undefined) | 9% | -8% | 4% | 15µM* | 7% | 16µM*
O=C1CCC(C(=O)OCC(=O)N2N=C3/C(=C\c4ccccc4)CCCC3C2c2ccccc2)N1 (centres undefined) | ? | . | . | ? | . | 21µM*
CC(C)(C)c1cc(S(=O)(=O)CCc2ccccn2)cc(C(C)(C)C)c1F | -5% | -8% | -45% | 13µM* | -9% | 15µM*
O=C(O)c1nn(CC2CC2)c2c1CN(C(=O)c1nccc3ccccc13)CC2 | 54% | . | . | . | . | .
CC(=O)OC1=CSc2cccc3cccc1c23 | 40µM* | . | . | . | . | .
Cc1ccc(-c2c(CN3CCN(c4cccc(C)c4)C(C)C3)csc2C)cc1 (centres undefined) | ? | . | . | ? | . | 16µM*
Fc1ccc(-c2noc3ncnc(NCCc4ccc(Cl)cc4)c23)cc1 | -4% | . | . | 15µM* | . | 10µM*
N#C/C(=N\Nc1cccc([N+](=O)[O-])c1)C(=O)c1ccc(Br)cc1 | 40µM* | 1.8µM* | 4.5µM* | 5.8µM* | 5µM* | 6.5µM*
O=C1OC[C@@H]2CCCN2C(=O)[C@@H](CC(=O)N(CCO)Cc2ccccc2)C/C=C\C[C@H]1Cc1ccc(F)cc1 | -5% | ? | . | ? | . | 15µM*
Nc1cc2nc3ccccc3oc-2cc1=O | 25% | ? | -8% | 2.1µM* | -13% | 1.8µM*
O=c1[nH]c(Sc2ccc([N+](=O)[O-])cc2[N+](=O)[O-])nc2ccccc12 | ? | . | . | 3.3µM* | . | 13µM*
CCOC(=O)c1c(NC(=O)c2cc(OCC)c(OCC)c(OCC)c2)sc2c1CCCCC2 | 0% | . | . | ? | . | 23µM*
COc1ccc2nc(NCc3ccccc3)[nH]c2c1 | -22% | ? | 31% | ? | 12% | 15µM*
CC(=O)c1sc(Nc2ccccc2)nc1C | -1% | . | . | -20% | . | -15%
CSc1ccc(/C=N/NC(=O)C2CC2)cc1 | -20% | . | . | . | . | .
CCn1c(=O)cc(OCC(=O)NCc2ccco2)c2ccccc21 | -29% | ? | 4% | 2% | 1% | -19%
CC1(C(=O)NCC2CC2)Cc2c(-c3ccccc3)ccnc2O1 (centres undefined) | -2% | . | . | 9.2µM* | . | 13µM*
O=C(CC(CC(=O)c1ccccc1)c1ccncc1)c1ccccc1 | -21% | . | . | ? | . | ?
CC(=O)c1sc2c(c1C)c(=O)n(-c1ccc(Cl)cc1)c(=O)n2Cc1ccc(Cl)cc1 | -16% | . | . | 8.2µM* | . | 8.2µM*
O=C(c1ccccc1)c1ccc2n1CCC2C(=O)Nc1ccc(C(F)(F)F)cc1 (centres undefined) | -24% | . | . | . | . | .
COc1cc(OC)cc(C(=O)N[C@@H]2CN(c3ncccn3)C[C@H]2CO)c1 | -4% | . | . | . | . | .
COc1cccc(/C=C2\Sc3ccc(C(=O)NCc4cccnc4)cc3N(C)C2=O)c1 | ? | ? | 21% | ? | -19% | ?
CCOC(=O)c1cnc2ccc(C)cc2c1NCCO | 279% | -29% | -22% | -8% | -16% | -17%
Cc1ccc(S(=O)(=O)N2C[C@H]3C(=O)C[C@@H](c4ccccc4F)N(S(=O)(=O)c4ccc(C)cc4)[C@H]3C[C@H]2c2ccccc2F)cc1 | 0% | . | . | 8.2µM* | . | 10µM*
COc1ccccc1-c1cccc([C@@H]2C[C@H]3[C@H](CON3C)CN2Cc2ccccc2)c1 | 3% | . | . | ? | . | 21µM*
SMILES | ALOX12 inh | ELG1 repair inh | RORgamma inh | TDP1 cell CPT | Gal4-VP16 FLuc | DT40 TDP1 no CPT
CC(C)CC(=O)Nc1ccc(C(=O)NNC(=S)NC(=O)C2CCCCC2)cc1 | 26% | 3% | 3% | 15µM* | 0% | 16µM*
CC(C)C(=O)Nc1ccc2c(c1)C(=O)N(CCC(=O)O)C2=O | 53% | -3% | 18% | -10% | -10% | 29µM*
COc1ccccc1N1CCN(C(=O)CCc2ccc(S(=O)(=O)NCC(C)C)cc2)CC1 | 0%[57.4 µM] | . | ? | ? | 16% | 23µM*
O=C(NCC(c1ccco1)N1CCCCC1)C(c1ccccc1)c1ccccc1 (centres undefined) | -1% | ? | 0% | 16µM* | 6% | ?
COc1ccc(NC(=O)Cn2nc3n(c2=O)CCCC3)cc1 | 9% | . | . | . | . | .
OCc1nc2ccccc2n1CC(O)COc1ccccc1F (centres undefined) | 7% | . | . | . | . | .
COc1cc(OC)cc(C(=O)NCCNC(=O)c2cn(C)c3ccccc23)c1 | 11% | . | . | . | . | .
O=C(NNC(=O)C1CCCCC1)c1c[nH]c2ccccc12 | -11% | . | . | . | . | .
O=S(=O)(Nc1ccc2ccccc2c1)c1ccccc1 | -26% | 11% | 15% | ? | -3% | ?
CSCCCNC(=S)NCC(C)(C)N1CCOCC1 | -2% | . | . | . | . | .
COCC(=O)N[C@H]1CCN2C(=O)N(c3ccc(OC(F)(F)F)cc3)C(=O)[C@@H]2C1 | 12%[176 µM] | . | . | . | . | .
Cc1ccccc1CNc1ncnc2c1ncn2C1OC(CO)C(O)C1O (centres undefined) | . | . | -5% | . | 3% | .
COc1ccc(-c2cc3c(=O)n(CCNC(=O)c4ccc(OC)nc4)ccn3n2)cc1 | 37% | . | . | . | . | .
Cc1nc2ccccc2n1CC(=O)NC1CCCCCC1 | -4% | 15µM* | 35% | 12µM* | 20µM* | 13µM*
Cc1ccc(C)n1-c1ccc(N2CCOCC2)c(Br)c1 | -8% | ? | -2% | 18µM* | -8% | 15µM*
COc1ccc(/C=C/C(=O)N2CCN(c3ccccn3)CC2)cc1OC | -36% | -15% | 34% | -24% | -2% | ?
COc1ccccc1OCCOCCOc1c(C)cc(C)cc1Br | 5% | -5% | 24% | ? | -13% | 23µM*
CCOC(=O)c1cc(-c2ccccc2)n(CCCC(=O)Nc2ccc(C(C)C)cc2)c1C | -13% | . | . | ? | . | 21µM*
CCCCCCCOc1ccc(OC(=O)c2cccnc2)cc1 | 19% | ? | -9% | 5.2µM* | 11% | 8.2µM*
CCc1nc2ccc(C(=O)NCCC(C)C)cn2c1N(C)Cc1ccc(OC)cc1 | 18% | . | . | ? | . | 16µM*
